Test results as given in PubChem BioAssay.
Values joined by “and” are separate entries in the source; they are usually repeats but may differ in a detail not shown here. Equal values may be shown once. Inconclusive results are not listed. For part of these data: Measured potencies and affinities stand elsewhere. Active and inactive are the calls of the source.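 The calls were made as follows, unless noted: active = thallium flux through the channel raised or lowered by more than 3 SD from vehicle-only wells, actives on both sides; inactive = the rest.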

What was measured:
[1] = antimalarial activity against Dd2 strain (AID 2302;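 active = growth inhibition above 50% at the single 2 µM test dose, taken to imply half-maximal potency below 2 µM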;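 also: 0% = DMSO untreated growth and 100% = chloroquine plus artemisinin killed control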); conditions: P. falciparum Dd2 in RBCs, LDH growth readout, 72 h; at 2 µM; stronger effect = higher value
[2] = human hepatoma cell viability loss – ATP luminescence, cytotoxicity control for P. falciparum antimalarial project, primary screen (AID 2303;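 active = inhibition above 50%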;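 also: 0% = DMSO wells and 100% = digitonin-killed cells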); conditions: HepG2 viability, 24-48 h, at 10 µM, stronger effect = higher value
[3] = target: L-lactate dehydrogenase (Plasmodium falciparum (isolate CDC / Honduras)) (UniProt Q27743); test: PfLDH activity inhibition – cell lysate, 3D7 strain, counter-screen for P. falciparum growth inhibition project (AID 2304; call rule not given here;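 also: 0% = vehicle and 100% = reference inhibitor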); conditions: P. falciparum 3D7 crude extract, LDH APAD/NBT absorbance; at 2 µM; stronger effect = higher value
[4] = inhibition of 3D7 malaria parasite growth – strain 3D7 (AID 2306; call rule not given here;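 also: 0% = DMSO wells and 100% = chloroquine plus artemisinin control wells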); conditions: P. falciparum 3D7 erythrocytic growth, LDH absorbance, 72 h; at 2 µM; stronger effect = higher value
[5] = target: Calcium-dependent protein kinase 1 (Plasmodium falciparum (isolate 3D7)) (UniProt P62344); test: PfCDPK1 kinase inhibitors, biochemical, TCAMS library (AID 1159585; cut-off not given, nearly all actives have IC50 up to about 0.98 µM;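 also: inhibitors leave more ATP so luminescence rises with inhibition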); conditions: recombinant PfCDPK1, Kinase-Glo ATP depletion luminescence
[6] = target: Plasmodium falciparum protein kinase 6 (PK6, PF3D7_1337100) (UniProt Q8IDW1); test: PfPK6 kinase inhibitors, biochemical, TCAMS library (AID 1159586; call rule not given here); conditions: recombinant PfPK6, Kinase-Glo ATP depletion luminescence
[7] = target: Protein kinase 7 (PK7), Plasmodium falciparum 3D7 (PF3D7_0213400) (UniProt Q7YTF7); test: inhibition of Plasmodium PK7 catalytic activity – biochemical, TCAMS antimalarial set, Kinase-Glo luminescence (AID 1159587; call rule not given here); conditions: recombinant PfPK7, Kinase-Glo ATP depletion luminescence
[8] = target: Calcium-dependent protein kinase 4 (Plasmodium falciparum (isolate 3D7)) (UniProt Q8IBS5); test: PfCDPK4 kinase inhibitors, biochemical, TCAMS library (AID 1159588; cut-off not given, nearly all actives have IC50 up to about 0.91 µM); conditions: recombinant PfCDPK4, Kinase-Glo ATP depletion luminescence
[9] = P. berghei load reduction in hepatocytes – cell-based, HepG2, luciferase luminescence, HepG2 viability, primary screen (AID 624349; in the data active = parasite load remaining mostly below about 12%, no sharp cut-off; inactive = mostly above about 10%;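 also: 100% = mean of DMSO negative control wells on the same plate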); conditions: P. berghei liver stage in HepG2, luciferase luminescence, concentration not given here; parasite load remaining: stronger effect = lower value; viability: measured here: HepG2 viability without parasites
[10] = tested on: Neuropilin-2 / VEGF-C interaction (human); test: small molecules blocking Neuropilin-2/VEGF-C interaction – biochemical, microplate binding format, z-score (AID 743281; call rule not given here); conditions: microplate NRP2/VEGF-C binding assay; stronger effect = lower value
[11] = modulation of C. elegans fzo-1 (AID 1259413; call rule not given here;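 also: fzo-1 mutant C. elegans worms in liquid wells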); conditions: C. elegans fzo-1 modulator screen, mean read-out; stronger effect = higher value
[12] = EMT-state selective cytotoxicity in co-culture – imaging, PC-3E GFP, TEM4-18 mCherry, primary screen (AID 1345086;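 active = compounds killing one labelled cell type while sparing the other, by normalised counts and ratio limits, not self-fluorescent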;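 also: cells exposed to compound for 72 h before imaging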;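 as to red/green cell ratio (normalised): normalised mesenchymal count divided by normalised epithelial count so high means epithelial killing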); conditions: PC-3E GFP / TEM4-18 mCherry co-culture, imaging cell counts, at 1 µM
[13] = tested on: Aerobactin synthetase IucA (Klebsiella pneumoniae); test: inhibition of K. pneumoniae IucA enzyme – biochemical, Tocris library, absorbance (AID 1345561; call rule not given here;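 also: 100% = enzyme without compound and 0% = no enzyme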); conditions: purified IucA enzyme assay, absorbance (OD) read-out; stronger effect = lower value;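 tested at 8 µM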
[14] = viability loss in pontine glioma line – cell-based, SU-DIPG-XIII, MIPE4.0, CellTiter-Glo, qHTS, dose response (AID 1347061; cut-off not given, nearly all actives have AC50 up to about 37 µM;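 also: cells exposed to compound for 48 hours before readout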); conditions: CellTiter-Glo ATP luminescence
[15] = viability loss in pontine glioma line – cell-based, SU-DIPG-IV, MIPE4.0, CellTiter-Glo, qHTS, dose response (AID 1347063; cut-off not given, nearly all actives have AC50 up to about 30 µM;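 also: compound exposure lasted 48 hours before the viability readout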); conditions: CellTiter-Glo ATP luminescence
[16] = growth inhibition of DIPG cells – cell-based, MIPE4.0 library, CellTiter-Glo luminescence, qHTS (AID 1347066; cut-off not given, nearly all actives have AC50 up to about 30 µM;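 also: cells exposed to compound for 48 hours before readout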); conditions: SU-DIPG-VI viability, CellTiter-Glo ATP luminescence
[17] = viability loss with induced miR-34 in A549 – imaging, A549 dox-inducible miR-34, nuclei and caspase counts, primary screen (AID 1347080;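 active = compounds whose cell count with miR-34 switched on is under 0.7 times the count with it off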); conditions: A549 miR-34 inducible, Hoechst nuclei count, 48 h
[18] = target: NAD(+) hydrolase SARM1 (Homo sapiens) (UniProt Q6SZW1); test: blocking NAD cleavage by SARM1 SAM-TIR – cell lysate, NAD-Glo luminescence (AID 1508614;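 active = compound whose remaining NAD level is above about 45 nM, limit read from the data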;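 also: higher remaining NAD means stronger inhibition of SARM1 NADase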); conditions: SAM-TIR HEK293T lysate NADase, at 1 µM, stronger effect = higher value
[19] = target: Mitogen-activated protein kinase 7 (Homo sapiens) (UniProt Q13164); test: Gal4-ERK5 driven luciferase induction – cell-based, HTS, primary screen (AID 1508626;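 active = luciferase signal above three times the same-plate solvent-only control wells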;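 also: luciferase driven by Gal4-ERK5 fusion binding five Gal4 sites before minimal TATA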); conditions: HeLa Gal4-ERK5 transactivation, 18 h, at 5 µM, stronger effect = higher value
[20] = galactose survival enhancers in mitochondrial complex I cybrids – cell-based, galactose medium, ATP luminescence, primary screen (AID 1645843;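 active = z-score of at least 1.8 in each of two replicates, scored against plate mean and spread of sample wells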;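 also: positive z means more ATP and so rescue of galactose-driven cybrid death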); conditions: complex I mutant cybrid cells, 72 h, stronger effect = higher value
F380Y = test: BK channel mutant inhibitors and activators – cell-based, U2OS BacMam, thallium flux, beta subunits, selectivity assay, profiling panel (AID 1259406); conditions: U2OS BacMam BK variants, at 30 µM;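 also: initial slope of Thallos dye fluorescence rise after thallium is added; log ratio against the mean of 0.3% DMSO vehicle wells on the same plate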
F380Y/beta1 = test: as above; conditions: U2OS BacMam BK variants, at 30 µM
F380Y/beta2Delta = test: as above; conditions: U2OS BacMam BK variants, at 30 µM
F380Y/beta4 = test: as above; conditions: U2OS BacMam BK variants, at 30 µM
[21] = target: Calcium-activated potassium channel subunit alpha-1 (Homo sapiens) + Leucine-rich repeat-containing protein 26 (Homo sapiens) (UniProt Q12791+Q2I0M4); test: as above; conditions: U2OS BacMam BK variants, F380Y/Slo1WT/gamma1, at 30 µM
R275C = test: as above; conditions: U2OS BacMam BK variants, at 30 µM
R275C/beta1 = test: as above; conditions: U2OS BacMam BK variants, at 30 µM
R275C/beta2Delta = test: as above; conditions: U2OS BacMam BK variants, at 30 µM
R275C/beta4 = test: as above; conditions: U2OS BacMam BK variants, at 30 µM
R275C/Slo1WT/beta2 = test: as above; conditions: U2OS BacMam BK variants, at 30 µM
[22] = compounds altering circadian rhythm period length – cell-based, LOPAC library, luminescence reporter (AID 2774; call rule not given here;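 also: values are relative to mean of DMSO wells on each plate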); conditions: circadian reporter cells, at 7 µM, actives lie on both sides
[23] = tested on: Hepatitis C virus NS3 helicase; test: blockers of NS3h binding to ssDNA – biochemical, fluorescence polarization, LOPAC1280 library, primary screen (AID 687035; in the data active = inhibition above about 37%); conditions: Purified HCV NS3 helicase, Cy5-dT15 ssDNA binding fluorescence polarization; stronger effect = higher value; concentration not given here
[24] = compounds altering Cy5-DNA-NS3h complex signal – biochemical, LOPAC1280, artefact control for HCV NS3 helicase inhibitor project (AID 687037; call rule not given here); conditions: Cy5-DNA-NS3h complex fluorescence interference counterscreen
[25] = signal quenchers or enhancers, Cy5 substrate/SSB – biochemical, NIH Clinical Collection, E. coli SSB, artefact control for HCV NS3 helicase inhibitor project (AID 743268; call rule not given here); conditions: Cy5-oligo bound E. coli SSB, fluorescence interference
[26] = tested on: Hepatitis C virus NS3 helicase; test: blockers of NS3h binding to DNA – biochemical, fluorescence polarization, NIH Clinical Collection, primary screen (AID 743270; call rule not given here); conditions: NS3 helicase binding to Cy5-dT15 DNA, stronger effect = higher value, concentration not given here
[27] = target: Single-stranded DNA-binding protein (Escherichia coli (strain K12)) (UniProt P0AGE0); test: SSB-ssDNA binding inhibitors – biochemical, fluorescence polarization, NIH Clinical Collection, counter-screen for HCV NS3 helicase inhibitor project (AID 743271; in the data active = inhibition above about 28%); conditions: E. coli SSB-DNA binding, stronger effect = higher value, concentration not given here
[28] = compounds distorting NS3 helicase fluorescence signal – biochemical, NIH Clinical Collection, artefact control for HCV NS3 helicase inhibitor project (AID 743272; call rule not given here;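 also: HCV NS3 helicase with a Cy5 labelled single stranded DNA probe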); conditions: fluorescence interference counterscreen, HCV NS3 helicase assay; stronger effect = lower value
[29] = tested on: Aerobactin synthetase IucA (Klebsiella pneumoniae, hypervirulent); test: biochemical IucA inhibition screen of LOPAC library by absorbance (AID 1346212; call rule not given here;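 also: 100% = no compound wells and 0% = no enzyme wells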); conditions: IucA enzyme assay, absorbance (OD) readout; stronger effect = lower value;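 tested at 8 µM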
[30] = blockers of cellular phospholipid synthesis – cell-based, LOPAC library, screen 4, primary screen (AID 1347384; call rule not given here); conditions: animal cells, phospholipid biosynthesis inhibition screen; at 10 µM
[31] = measured here: relative caspase fold change +Dox/-Dox
[32] = measured here: total cells with miR-34 induction, stronger effect = lower value
[33] = measured here: total cells without miR-34 induction

Chain of Calcium-dependent protein kinase 4 (Plasmodium falciparum (isolate 3D7)) (Q8IBS5 whole entry, looked up): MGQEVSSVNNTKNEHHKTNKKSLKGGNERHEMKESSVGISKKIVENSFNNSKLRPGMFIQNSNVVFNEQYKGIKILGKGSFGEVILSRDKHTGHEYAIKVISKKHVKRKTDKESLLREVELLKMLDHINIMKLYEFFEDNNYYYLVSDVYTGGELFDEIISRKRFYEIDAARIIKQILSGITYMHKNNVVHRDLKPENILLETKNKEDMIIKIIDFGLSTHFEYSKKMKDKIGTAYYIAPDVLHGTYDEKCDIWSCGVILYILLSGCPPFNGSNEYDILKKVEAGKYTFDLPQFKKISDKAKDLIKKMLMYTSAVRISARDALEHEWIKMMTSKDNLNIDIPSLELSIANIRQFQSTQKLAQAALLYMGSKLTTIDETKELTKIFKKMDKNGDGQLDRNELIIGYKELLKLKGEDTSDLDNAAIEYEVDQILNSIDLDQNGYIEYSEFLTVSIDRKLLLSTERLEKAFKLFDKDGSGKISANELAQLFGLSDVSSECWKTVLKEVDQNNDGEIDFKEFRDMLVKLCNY
Chain of Calcium-dependent protein kinase 1 (Plasmodium falciparum (isolate 3D7)) (P62344 whole entry, looked up): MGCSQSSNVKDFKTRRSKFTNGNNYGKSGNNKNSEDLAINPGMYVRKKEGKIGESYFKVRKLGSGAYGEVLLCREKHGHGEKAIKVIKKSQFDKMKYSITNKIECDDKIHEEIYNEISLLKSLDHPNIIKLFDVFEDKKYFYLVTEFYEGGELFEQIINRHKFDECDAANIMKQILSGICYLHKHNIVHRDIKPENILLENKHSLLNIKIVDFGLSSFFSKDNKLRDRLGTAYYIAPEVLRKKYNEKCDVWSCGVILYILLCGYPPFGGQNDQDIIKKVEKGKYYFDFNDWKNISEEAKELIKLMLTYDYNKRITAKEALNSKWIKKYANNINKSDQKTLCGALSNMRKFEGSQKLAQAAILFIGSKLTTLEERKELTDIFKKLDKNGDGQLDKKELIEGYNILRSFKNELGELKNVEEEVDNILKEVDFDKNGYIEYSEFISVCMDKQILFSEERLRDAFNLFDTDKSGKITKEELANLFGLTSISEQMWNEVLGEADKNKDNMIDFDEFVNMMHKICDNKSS
Chain of L-lactate dehydrogenase (Plasmodium falciparum (isolate CDC / Honduras)) (Q27743 whole entry, looked up): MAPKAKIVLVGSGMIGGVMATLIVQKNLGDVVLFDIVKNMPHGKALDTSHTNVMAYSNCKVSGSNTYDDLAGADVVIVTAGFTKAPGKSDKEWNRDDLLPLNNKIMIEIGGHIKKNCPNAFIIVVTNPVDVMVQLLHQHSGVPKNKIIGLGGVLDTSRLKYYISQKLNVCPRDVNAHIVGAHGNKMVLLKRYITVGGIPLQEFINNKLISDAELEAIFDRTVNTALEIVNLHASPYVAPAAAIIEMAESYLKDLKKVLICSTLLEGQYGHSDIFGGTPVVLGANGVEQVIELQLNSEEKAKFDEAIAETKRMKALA
Chain of Plasmodium falciparum protein kinase 6 (PK6, PF3D7_1337100) (Q8IDW1 1-305): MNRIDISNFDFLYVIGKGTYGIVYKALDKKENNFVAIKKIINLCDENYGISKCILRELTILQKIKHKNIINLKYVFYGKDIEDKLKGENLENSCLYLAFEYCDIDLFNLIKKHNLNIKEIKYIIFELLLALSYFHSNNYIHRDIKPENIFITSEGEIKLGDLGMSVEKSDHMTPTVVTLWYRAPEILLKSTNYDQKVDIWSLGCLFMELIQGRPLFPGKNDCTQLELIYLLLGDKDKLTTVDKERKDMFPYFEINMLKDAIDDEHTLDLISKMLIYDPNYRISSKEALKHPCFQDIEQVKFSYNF
Chain of Protein kinase 7 (PK7), Plasmodium falciparum 3D7 (PF3D7_0213400) (Q7YTF7 1-343): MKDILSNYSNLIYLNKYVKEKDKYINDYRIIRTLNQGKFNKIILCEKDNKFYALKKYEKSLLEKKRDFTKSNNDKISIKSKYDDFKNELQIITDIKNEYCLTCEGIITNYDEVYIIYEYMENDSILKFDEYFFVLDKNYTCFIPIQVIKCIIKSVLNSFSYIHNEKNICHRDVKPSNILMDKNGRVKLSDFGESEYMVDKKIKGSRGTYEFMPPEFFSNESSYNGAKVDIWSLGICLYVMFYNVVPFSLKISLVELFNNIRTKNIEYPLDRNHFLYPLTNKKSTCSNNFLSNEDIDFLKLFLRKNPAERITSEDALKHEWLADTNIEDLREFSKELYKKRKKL
Chain of Calcium-activated potassium channel subunit alpha-1 (Homo sapiens) + Leucine-rich repeat-containing protein 26 (Homo sapiens) (Q2I0M4 whole entry, looked up, one chain of several): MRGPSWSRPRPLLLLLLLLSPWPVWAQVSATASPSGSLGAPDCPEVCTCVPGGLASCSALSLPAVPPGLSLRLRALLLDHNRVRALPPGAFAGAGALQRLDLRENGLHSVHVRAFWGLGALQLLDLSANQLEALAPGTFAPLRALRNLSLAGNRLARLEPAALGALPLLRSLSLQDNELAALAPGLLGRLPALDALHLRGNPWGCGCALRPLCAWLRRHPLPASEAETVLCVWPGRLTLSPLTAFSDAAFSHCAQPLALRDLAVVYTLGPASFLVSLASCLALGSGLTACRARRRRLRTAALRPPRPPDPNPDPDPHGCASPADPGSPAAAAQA
Chain of NAD(+) hydrolase SARM1 (Homo sapiens) (Q6SZW1 whole entry, looked up, the tested form may be a part): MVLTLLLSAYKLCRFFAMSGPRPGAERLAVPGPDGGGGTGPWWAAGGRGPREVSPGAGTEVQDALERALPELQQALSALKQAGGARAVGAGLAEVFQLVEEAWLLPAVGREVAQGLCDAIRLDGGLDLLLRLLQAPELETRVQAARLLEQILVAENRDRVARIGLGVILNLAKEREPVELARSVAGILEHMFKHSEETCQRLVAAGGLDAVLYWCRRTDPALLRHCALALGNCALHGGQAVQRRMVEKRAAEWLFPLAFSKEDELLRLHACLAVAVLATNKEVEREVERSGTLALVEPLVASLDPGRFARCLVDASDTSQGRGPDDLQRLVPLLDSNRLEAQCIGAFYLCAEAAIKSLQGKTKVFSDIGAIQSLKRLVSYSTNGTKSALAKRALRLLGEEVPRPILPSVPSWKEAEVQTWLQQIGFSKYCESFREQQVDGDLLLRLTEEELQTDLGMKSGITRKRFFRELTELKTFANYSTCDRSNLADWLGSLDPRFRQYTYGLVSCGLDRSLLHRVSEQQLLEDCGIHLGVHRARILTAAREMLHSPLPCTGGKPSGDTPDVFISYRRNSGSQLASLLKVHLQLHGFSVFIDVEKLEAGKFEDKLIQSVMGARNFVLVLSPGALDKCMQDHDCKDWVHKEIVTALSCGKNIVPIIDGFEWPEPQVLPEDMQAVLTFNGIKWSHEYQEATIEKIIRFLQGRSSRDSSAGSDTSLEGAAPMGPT
Chain of Mitogen-activated protein kinase 7 (Homo sapiens) (Q13164 whole entry, looked up, the tested form may be a part): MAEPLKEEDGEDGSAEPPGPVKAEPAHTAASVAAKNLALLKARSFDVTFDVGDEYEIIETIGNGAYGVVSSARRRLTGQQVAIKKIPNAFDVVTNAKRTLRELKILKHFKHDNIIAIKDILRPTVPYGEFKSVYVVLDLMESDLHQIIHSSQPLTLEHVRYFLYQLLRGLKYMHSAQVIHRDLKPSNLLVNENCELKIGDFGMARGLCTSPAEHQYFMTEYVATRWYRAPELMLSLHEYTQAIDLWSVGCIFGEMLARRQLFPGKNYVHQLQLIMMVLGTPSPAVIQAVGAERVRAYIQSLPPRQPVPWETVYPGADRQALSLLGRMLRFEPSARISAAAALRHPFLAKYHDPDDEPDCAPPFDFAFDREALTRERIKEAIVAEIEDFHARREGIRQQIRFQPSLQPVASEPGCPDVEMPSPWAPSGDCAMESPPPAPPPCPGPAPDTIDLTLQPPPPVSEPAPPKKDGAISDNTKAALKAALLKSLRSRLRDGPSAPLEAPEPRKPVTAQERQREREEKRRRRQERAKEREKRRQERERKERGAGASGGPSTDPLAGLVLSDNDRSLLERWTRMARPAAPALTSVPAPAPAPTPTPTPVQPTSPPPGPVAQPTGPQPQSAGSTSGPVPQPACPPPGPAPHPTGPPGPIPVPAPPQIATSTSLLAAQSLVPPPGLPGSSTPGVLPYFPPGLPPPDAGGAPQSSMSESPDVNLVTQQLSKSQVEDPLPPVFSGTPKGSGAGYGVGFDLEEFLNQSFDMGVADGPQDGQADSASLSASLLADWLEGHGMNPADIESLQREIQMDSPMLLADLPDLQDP

CN1CCC(COC(=O)C(O)(c2ccccc2)c2ccccc2)C1 (stereo not drawn)
active: growth inhibition [4] 98%
inactive: growth inhibition [1] 4% | inhibition [2] 0% | inhibition [3] -4% | outcome [5] | outcome [6] | outcome [7] | outcome [8]

O=C1COc2ccccc2N1CCN1CCC(NCc2ccc(-c3cccs3)cc2)CC1
active: growth inhibition [4] 87%
inactive: growth inhibition [1] 18% | inhibition [2] 37% | inhibition [3] -4% | outcome [5] | outcome [6] | outcome [7] | outcome [8]

COc1ccc(C(=O)c2ccc3[nH]cc(C4=CCN(C)CC4)c3c2)cc1
active: growth inhibition [1] 55% | growth inhibition [4] 88%
inactive: inhibition [3] 4% | outcome [5] | outcome [6] | outcome [7] | outcome [8]

CCOC(=O)c1cncn1[C@H](C)c1ccccc1
75.6%: viability [9]
0.95: normalised cell number ([12]; measured here: epithelial PC-3E GFP cell survival)
9560: cell count [17, 33]
9210: cell count [17, 32]
0.93: normalised cell number ([12]; measured here: mesenchymal TEM4-18 mCherry cell survival)
0.785: fold change [17, 31]
inactive: parasite load remaining [9] 110% | z-score [10] 0.0538 | mean signal [11] 274 | red/green cell ratio (normalised) ([12]; actives lie on both sides) 0.98 | remaining activity [13] 122% | outcome [14] | outcome [15] | outcome [16] | fold change ([17]; stronger effect = lower value) 0.964 | remaining NAD [18] 10 nM | luciferase signal [19] 52 AU | z-score [20] -0.35 | log fold change Tl+ flux (F380Y) -0.0483 | log fold change Tl+ flux (F380Y/beta1) -0.0564 | log fold change Tl+ flux (F380Y/beta2Delta) -0.0261 | log fold change Tl+ flux (F380Y/beta4) -0.0155 | log fold change Tl+ flux [21] 0.0279 | log fold change Tl+ flux (R275C) 0.000434 | log fold change Tl+ flux (R275C/beta1) 0.000109 | log fold change Tl+ flux (R275C/beta2Delta) 0.0419 | log fold change Tl+ flux (R275C/beta4) 0.0313 | log fold change Tl+ flux (R275C/Slo1WT/beta2) 0.023

O=c1[nH]c(=S)[nH]c(O)c1C=C1C=CC=N1
inactive: log fold change Tl+ flux (F380Y) 0.0328 | log fold change Tl+ flux (F380Y/beta1) 0.0561 | log fold change Tl+ flux (F380Y/beta2Delta) 0.06 | log fold change Tl+ flux (F380Y/beta4) 0.0563 | log fold change Tl+ flux [21] 0.0242 | log fold change Tl+ flux (R275C) 0.0249 | log fold change Tl+ flux (R275C/beta1) 0.101 | log fold change Tl+ flux (R275C/beta2Delta) 0.0741 | log fold change Tl+ flux (R275C/beta4) 0.0391 | log fold change Tl+ flux (R275C/Slo1WT/beta2) -0.0255

CC(C)N(C)C(=O)n1cnc(S(=O)(=O)C2C[C@@H]3CC[C@H]2C3)n1 (stereo partly drawn)
active: growth inhibition [1] 96% | growth inhibition [4] 97%
inactive: inhibition [2] 26% | inhibition [3] 6% | outcome [5] | outcome [6] | outcome [7] | outcome [8]

N#CC(C#N)=Cc1cccnc1
inactive: log fold change Tl+ flux (F380Y) 0.00869 | log fold change Tl+ flux (F380Y/beta1) 0.00181 | log fold change Tl+ flux (F380Y/beta2Delta) -0.0117 | log fold change Tl+ flux (F380Y/beta4) -0.0312 | log fold change Tl+ flux [21] 6.5e-05 | log fold change Tl+ flux (R275C) -0.0132 | log fold change Tl+ flux (R275C/beta1) -0.0358 | log fold change Tl+ flux (R275C/beta2Delta) -0.0205 | log fold change Tl+ flux (R275C/beta4) 0.025 | log fold change Tl+ flux (R275C/Slo1WT/beta2) -0.0203

CCOC(=O)CCCN1C(=O)CN=C(c2ccccc2)c2cc(Cl)ccc21
inactive: growth inhibition [1] 47% | inhibition [3] -8% | outcome [5] | outcome [6] | outcome [7] | outcome [8]
active: inhibition [2] 54% | growth inhibition [4] 97%

C#CCN1CCC2=C(C1)c1c(O)cc(C(C)C(C)CCc3ccc(F)cc3)cc1OC2(C)C (stereo not drawn)
inactive: inhibition [2] 10% | inhibition [3] 3% | outcome [5] | outcome [6] | outcome [7] | outcome [8]
active: growth inhibition [1] 99% | growth inhibition [4] 100%

C[N+]1(C)CCN(c2ccccc2)CC1
9580 and 9940: cell count [17, 33]
9770 and 9860: cell count [17, 32]
1.06 and 1.59: fold change [17, 31]
87.7%: viability [9]
inactive: period change [22] -0.125 h | parasite load remaining [9] 117% | inhibition [23] -1% | fluorescence ratio (interference) [24] 1 | fluorescence ratio [25] 1.03 | inhibition [26] 6.73% | inhibition [27] 2.21% | fluorescence ratio [28] 1.01 | z-score [10] -0.409 | mean signal [11] 284 | remaining activity [29] 113% | fold change ([17]; stronger effect = lower value) 1.02 and 0.991 | outcome [30] | z-score [20] 0.43 and 1.15 | log fold change Tl+ flux (F380Y) -0.0112 | log fold change Tl+ flux (F380Y/beta1) -0.0597 | log fold change Tl+ flux (F380Y/beta2Delta) -0.0318 | log fold change Tl+ flux (F380Y/beta4) 0.0424 | log fold change Tl+ flux [21] -0.0251 | log fold change Tl+ flux (R275C) -0.0752 | log fold change Tl+ flux (R275C/beta1) 0.0101 | log fold change Tl+ flux (R275C/beta2Delta) 0.00724 | log fold change Tl+ flux (R275C/beta4) -0.0438 | log fold change Tl+ flux (R275C/Slo1WT/beta2) -0.0166
